Molecules are shown by their SMILES. About 83,000 compounds went through this panel and 20% of them were active in at least one assay; those are over-represented in the sample as a whole.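 Single-concentration screen, 48 h exposure, 96-well plates. Endpoint: percent growth. Below 10 = active.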 Unmarked numbers belong to inactive results. The source made the active and inactive calls.

Holding throughout (assay): NCI-60 one-dose screen, 48 h (100 = growth as untreated, 0 = no growth, -100 = all killed)
Common to all, as to conditions: 10 µM unless noted

The subject of test [1] is SR leukemia.
Test [2] relates to RPMI-8226 leukemia.
Test [3] deals with OVCAR-8 ovarian.
Test [4] deals with OVCAR-5 ovarian.
In test [5] the test system is OVCAR-4 ovarian.
In test [6] the test system is SK-OV-3 ovarian.
The test system of test [7] is IGROV1 ovarian.
Test [8] deals with OVCAR-3 ovarian.
Test [9] has as its system HS 578T breast.
Test [10] concerns NCI/ADR-RES ovarian.

With `CN(C)CCCn1c2c(c3ccc(-c4ccn[nH]4)cc3c1=O)C(=O)c1ccccc1-2`, the growth in test [1] was -1.12% (active); in test [2], -0.979% (active); in test [3] it was 23.7%; in [4] it was 59.2%; in test [5] it was 77.9%; in test [6] it was 23.5%. For the same compound, the growth is 41.2% in test [7], 66.9% in [8], 68.6% in test [9] and 50.3% in test [10].
Regarding `Cc1ccc(C2CC(c3cccc(Nc4ccncc4)c3)=NN2c2ccc(Cl)cc2)cc1` (stereo not given), the growth in [1] is -12.4% (active); in test [2], -46% (active); in test [3], -35% (active); in test [4], -100% (active); in test [5] it was -83.2% (active); in [6], -92.3% (active). For the same compound, the growth in test [7] was -92.7% (active); in [8], -91.1% (active); in test [9] it was -55.9% (active); in [10], -63% (active).
As to `COc1cc2nc(-c3ccc(C(F)(F)F)cc3)cc(OCCCN3CCC(O)CC3)c2cc1OC`, the growth in [1] is 10.9%; in test [2] it was 9.93% (active); in [3], 44.1%; in test [4] it was 42.8%; in [5] it was 59.7%; in test [6], 65.8%. Further, the growth in test [7] is 27.2%; in [8] it was 64%; in test [9], 64.7%; in test [10] it was 37.6%.
With `CNC(=O)c1c(NC(=O)c2ccc(C(C)C)cc2)sc2c(CN(C)C)c(O)ccc12`, the growth in [1] is -9.94% (active); in test [2], 22.5%; in test [3] it was 112%; in test [4], 106%; in test [5], 98.6%; in [6] it was 99.7%. In addition, the growth in test [7] is 90.5%; in test [8], 99.3%; in test [9], 89.6%; in test [10], 91.3%.
As to `Clc1ccc(N2N=C(c3cccc(Nc4ccncc4)c3)CC2c2ccc(Br)cc2)cc1` (stereo not given), the growth is 1.87% (active) in test [1]; -2.67% (active) in test [2]; -18.7% (active) in test [3]; 77.8% in test [4]; 0.0501% (active) in test [5]; 85.7% in [6]. For the same compound, the growth in test [7] was 3.01% (active); in test [8], 37.7%; in test [9] it was 60.5%; in [10], 39.6%.
Regarding `Cc1ccccc1C(c1ccccc1)c1ccccc1C`, the growth in test [1] is 104%; in test [2], 89.5%; in [3], 89.8%; in test [4], 85%; in [5], 108%; in test [6] it was 75.1%. Further, the growth was 92.2% in test [7], 104% in test [8], 106% in test [9] and 104% in test [10].
In the case of `CN1CCN(c2cnc(C(=O)Nc3cc(F)cc4cccnc34)cn2)CC1`, the growth is 24.5% in test [1]; 49.2% in test [2]; 63.8% in test [3]; 62.7% in test [4]; 8.94% (active) in test [5]; 96.9% in test [6]. For the same compound, the growth was 8.45% (active) in test [7], 9.25% (active) in test [8], 69.2% in test [9] and 56.5% in [10].
As to `CCCCCCCCCCCCCCCCCCOc1ccccc1N`, the growth in test [1] was 75.4%; in test [2], 12.1%; in [3] it was 70.9%; in test [4] it was 101%; in test [5], 55%; in test [6], 74.7%. Moreover, the growth in test [7] is 75.1%; in test [8] it was 44.9%; in test [9], 84.2%; in [10], 86.9%.
For `O=C1C(=O)c2c(nc3ncccn23)-c2ccccc21`, the growth in test [1] is -14.8% (active); in test [2], -25.3% (active); in test [3], -60.7% (active); in test [4], -88.1% (active); in [5] it was -96.2% (active); in test [6], -97.9% (active). In addition, the growth in test [7] was -58.5% (active); in [8], -50.2% (active); in test [9] it was -18.7% (active); in test [10] it was -32.8% (active).
On to `O=C(CN1CCOCC1)Nc1ccc2ncnc(Nc3ccc(Oc4cccc(C(F)(F)F)c4)c(Cl)c3)c2c1`, for which the growth is 61.5% in test [1]; 51.5% in [2]; 49.8% in test [3]; 64.3% in [4]; 55% in test [5]; 16% in test [6]. For the same compound, the growth in [7] is 9.01% (active); in [8], 33.8%; in [9] it was 70.8%; in test [10] it was 42.3%.
With `CCNC(=S)NNC(=O)c1cc2ccc1CCc1ccc(cc1)CC2`, the growth in test [1] is 101%; in [2] it was 102%; in test [3] it was 102%; in test [4] it was 96.2%; in test [5] it was 106%; in test [6], 123%. In addition, the growth is 103% in test [7], 98.6% in test [8], 102% in test [9] and 101% in test [10].
On to `COc1ccc(NC(=O)c2sc3nc(C)c(C(=O)CCc4cccc(OC)c4)cc3c2N)cc1`, for which the growth in test [1] is 20.4%; in test [2], 45.7%; in test [3] it was 90.9%; in test [4], 68.9%; in test [5], 76.5%; in test [6], 70.5%. Besides, the growth in test [7] is 75.8%; in test [8], 26.1%; in [9], 82%; in [10], 61.3%.
Consider `NC(=O)c1cccc(-c2ccccc2N2CCCCC2)c1`, for which the growth was 66.4% in [1]; 74.2% in test [2]; 99.7% in test [3]; 95.1% in test [4]; 89.9% in test [5]; 94.9% in test [6]. The growth in test [7] was 92.4%; in [8], 106%; in [9], 101%; in [10], 102%.
Take `COc1ccc2c(c1)c(CC(=O)NCCOCCOCC(=O)Nc1ccc(OC)c(C(N)=O)c1O)c(C)n2C(=O)c1ccc(Cl)cc1`: the growth in test [1] was 90.2%; in test [2], 96.9%; in test [3], 90.3%; in [4], 112%; in test [5], 93.7%; in test [6] it was 109%. Also, the growth in test [7] is 93.9%; in test [8], 103%; in test [9], 105%; in test [10] it was 91.6%.
